Most compounds without a hit are left out; they make up all but 19% or so of the library.
Shiga inhibitor: Shiga toxin inhibition; Vero cells, Shiga toxin protein synthesis inhibition reporter; inhibition, % at 38.7 µM; hit rate 9.2% among 290,000; AID 2315; in the data active = inhibition mostly above about 28%, no sharp cut-off; inactive = mostly below about 43%; note: 0% is about no effect
AMA1-RON2 inh: disrupts binding of P. falciparum AMA1 to RON2 | AlphaScreen AMA1-biotinylated RON2 peptide binding | hit rate 0.2% among 360,000 | Potency, µM (series often up to 58.2 µM), inactives show at the highest dose activity change, negative = inhibition, usual class: inhibitors;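 note: potency is the fitted concentration of half-maximal effect; 0% = vehicle wells and -100% = peptide control; nearly all actives have a fitted effect of over 45% in size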
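AMA1 (3D7) with his tag at 25 nM final met compounds first, then biotinylated RON2 peptide at 25 nM; detection used donor plus acceptor beads, 10 µg/mL apiece, read by AlphaScreen after 30 min at room temperature.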
Pf growth 96h: P. falciparum growth inhibition at 96 hours. P. falciparum luciferase reporter growth, 96 h. Potency, µM (top dose mostly 28.7 µM), inactives show top-dose activity change, negative = inhibition, actives largely listed as inhibitors. hit rate 6.9% among 320,000. AID 504834; note: potency is the fitted concentration of half-maximal effect; % is set by controls: 0 for no effect and ±100 for the full control effect
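Luminescence readout: decreased luciferase signal marks inhibited growth of reporter-expressing P. falciparum in infected red cells (2% hematocrit, 0.05% parasitemia final), exposed to compound two generations (96 h, 37 C, 5% CO2).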
SARS PLpro yeast: blocks SARS-CoV papain-like protease in a yeast assay; Potency, µM (doses to about 32.9 µM), for inactives: at the highest dose activity, positive = growth rescue, usual class: activators; hit rate 0.19% among 330,000; AID 485353; S. cerevisiae expressing SARS-CoV PLpro, growth rescue; calls by dose curve; note: potency is the fitted concentration of half-maximal effect; 0% is about no effect; nearly all actives have a fitted effect of over 55% in size
Pf growth 48h: inhibits P. falciparum growth in the first generation, 48 h | P. falciparum luciferase growth in erythrocytes, 48 h | Potency, µM (titrated, usually from 28.7 µM), for inactives: at the top dose activity change, negative = inhibition, hits mostly inhibitors | hit rate 5.9% among 310,000 | AID 504832; note: potency is the fitted concentration of half-maximal effect; % is set by controls: 0 for no effect and ±100 for the full control effect
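Here the parasites carry a stable luciferase gene and grow inside erythrocytes in Albumax-based RPMI medium with compound for one erythrocytic cycle. Activity is scored as loss of luminescent signal.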
Cycloheximide cs: counter-screen hit for Shiga toxin inhibitors, cycloheximide | AID 2314 | max response, % | hit rate 12% among 300,000 | cell reporter, cycloheximide protein synthesis inhibition counterscreen; in the data active = max response mostly above about 13%, no sharp cut-off; inactive = mostly below about 14%; note: read at 38.3 µM for the half of the compounds with a filed dose; 0% is about no effect
An asterisk follows results filed as active; ? = inconclusive; / = no result given; + = active, no number. Unless noted, calls come from the whole dose curve; as a rule, active = well fitted curve in the direction sought with a large enough effect; inconclusive = small, poorly fitted or top-dose-only effect, or another doubt; inactive = no such curve, though single readings can be large; an effect the other way counts as inactive or inconclusive.

SMILES	Shiga inhibitor	AMA1-RON2 inh	Pf growth 96h	SARS PLpro yeast	Pf growth 48h	Cycloheximide cs
O=c1nc(-c2ccccc2)n(-c2ccccc2)c2ncccc12	-9	-3%	?	-1%	-3%	-3
COc1ccc(OC)c(/C=N/NC(=O)CC(=O)NC2CCCCC2)c1	-16	-5%	8%	0%	29%	-3
CCOc1ccc(C2C(C(=O)c3ccco3)=C(O)C(=O)N2CCCn2ccnc2)cc1 (stereo not drawn)	+	11%	/	?	48%	33*
O=S(=O)(c1ccccc1)c1nc(-c2ccccc2)oc1N1CCCC1	42	9%	32%	0%	0%	-4
COc1ccc2nc(N3C(=O)CNC3=S)sc2c1	50	35%	?	-2%	15%	51*
COc1ccc(NC(=O)CCS(=O)(=O)c2ccc3c(c2)oc(=O)n3C)cc1OC	-7	-15%	?	-4%	4%	-10
COc1cccc(-n2c(Cc3cc(=O)[nH]c(=O)[nH]3)nnc2SCC(=O)N2CCCCC2)c1	-6	0%	33%	-5%	/	-6
Cn1c(NC(=O)/C=C/c2ccccc2)cc(=O)n(C)c1=O	31	2%	11%	5%	94%	34*
COc1ccccc1NC(=O)c1cc(N)cc(C(=O)Nc2ccccc2OC)c1	/	-3%	/	/	/	/
CC(=O)N1[C@H](Cc2ccccc2)C=C[C@]1(C)C(=O)NCCN1CCOCC1	23	-5%	?	0%	5%	11*
Cc1ccc(NC(=O)c2ccc3c(c2)OCCO3)cc1	72	11%	62%	-9%	234%	0
COC(=O)c1ccc(NC(=O)CSc2nncn2-c2ccccn2)cc1	13	9%	-12%	0%	39%	-3
COc1ccccc1NS(=O)(=O)c1cccc(NC(=O)Nc2cccc(Cl)c2)c1	3	-28%	?	5%	?	-3
COC(=O)[C@@]1(C(C)C)N=C(c2cc(OC)c(OC)c(OC)c2)[C@]2(O1)C(=O)N(C)c1ccccc12	/	3%	/	/	/	/
Cn1nnnc1SCc1ccccc1F	-6	7%	-15%	2%	13%	0
CCN(CC)CCCN=Cc1c(O)n(-c2ccccc2C)c(=O)c2ccccc12	-7	12%	?	0%	?	-1
S=C(Nc1ccc(Br)cc1)Nc1ccc2c(c1)OCCO2	103*	29%	-69%	2%	95%	58*
Cc1ccc(-c2cc(C(=O)N/N=C/c3ccc([N+](=O)[O-])o3)c3ccccc3n2)o1	80*	12%	3.3µM*	-7%	-25%	32*
O=S(=O)(c1ccccc1)N1N=C(c2ccc(Br)cc2)CC1c1ccco1 (stereo not drawn)	19	-6%	?	-2%	?	12
CCOC(=O)NN1C(=O)c2ccccc2NC1c1ccccn1 (stereo not drawn)	-4	66%	10µM*	1%	8%	10
COC(=O)C1=C(C)N(CCc2c[nH]c3ccc(OC)cc23)C(=O)C1	22	0%	?	-3%	?	-7
O=C1CCCN1CCCNc1nc(NCc2cccs2)nc2ccsc12	/	2%	/	/	/	/
CCOC(=O)/C=C(\C)Sc1cc(O)c2ccccc2c1O	59*	-16%	1.7µM*	-7%	1.5µM*	31*
Cc1cc(N/N=C/c2ccc(Cl)cc2)nc(NCc2ccccc2)n1	-5	-27%	0.74µM*	-25%	1µM*	12
Cc1cc2nc(/N=C(\N)NC(=O)C(C)C)nc(C)c2cc1C	-6	16%	2.6µM*	-1%	2.6µM*	8
SMILES	Shiga inhibitor	AMA1-RON2 inh	Pf growth 96h	SARS PLpro yeast	Pf growth 48h	Cycloheximide cs
CCc1nnc(NS(=O)(=O)c2ccc(NC(=O)c3ccc(C#N)cc3)cc2)s1	3	-9%	10µM*	11%	?	-1
COc1ccc(Cn2cc(CN(C)C3CN(Cc4cn(Cc5ccc(OC)cc5)nn4)S(=O)(=O)C3)nn2)cc1 (stereo not drawn)	/	0%	/	/	/	/
Cc1ccccc1NC(=O)c1ccc2c(O)c(S(=O)(=O)c3ccccc3)c(=O)[nH]c2c1	-3	-10%	?	8%	14%	-5
Nc1ccc(C(=O)Nc2ccc(OC(F)(F)C(F)F)c(NC(=O)c3ccc(N)cc3)c2)cc1	16	-11%	?	4%	-29%	18*
CC(C)CC(NS(=O)(=O)c1ccc2c(c1)oc(=O)n2C)C(=O)N1CC=C(c2ccccc2)CC1 (stereo not drawn)	-7	12%	10µM*	?	/	3
Cc1ccc(S(=O)(=O)N2CCCCC2)cc1NCC(=O)Nc1ccc(Br)cc1F	/	-1%	/	/	/	/
COc1ccccc1Cn1c(SCC#N)nc2cc(C(=O)N3CCC4(CC3)OCCO4)ccc2c1=O	-26	-1%	9.3µM*	4%	?	-2
N#Cc1ccccc1OCC(=O)OCC(=O)c1c[nH]c2ccccc12	/	-4%	-21%	-4%	-13%	/
COc1ccc2c(c1)C(=O)N(c1ccccc1)C(=O)C2	-7	6%	?	5%	?	-3
O=C(NCCO)c1ccc(-c2cnc3cccnn23)cc1	/	-2%	/	/	/	/
O=C(NNS(=O)(=O)c1ccccc1)c1cc2cc3ccccc3nc2s1	54*	41%	-15%	5%	?	11
Cc1ccc2cc(/C=N/NC(=O)[C@H]3C[C@@H]3c3ccccc3)c(Cl)nc2c1	10	17%	2.1µM*	-12%	2.9µM*	16*
O=c1/c(=C/c2ccc(O)cc2)sc2nc3cc(Br)cnc3n12	31	/	?	-1%	28%	17
COCC1CCN(C(=O)c2cc(COc3ccc(OC)c4ccccc34)on2)C1 (stereo not drawn)	/	-15%	/	/	/	/
NC(=O)c1c(NC(=O)c2ccc([N+](=O)[O-])o2)sc2c1CCCC2	13	2%	33%	-12%	-56%	10
Cc1ccc(NC(=O)c2cncc(Br)c2)nc1	79*	0%	162%	-7%	102%	28*
Cn1c(SCc2ccccc2F)nnc1-c1cnccn1	111*	18%	?	0%	123%	75*
Cc1ccc(OCC(=O)NCc2n[nH]c(=O)c3ccccc23)cc1	/	9%	-13%	-5%	40%	/
O=C(Oc1ccc2ccc(OC(=O)N3CCCCCC3)cc2c1)N1CCCCCC1	40*	-2%	?	-3%	52%	22*
O=C1C(C=NCCCN2CCOCC2)=C(O)c2ccccc21	59*	12%	?	0%	18%	27*
CCc1ccc2c(CN3CCC(C(=O)OC)CC3)cc(=O)oc2c1	21	-6%	-4%	0%	/	16*
Cc1ccc(C)c(OCC(=O)N2CCN(c3ncccn3)CC2)c1	/	-2%	?	2%	?	/
CC(C)OC(=O)C1C(=O)CC(C)(O)C(C(=O)OC(C)C)C1c1cccc([N+](=O)[O-])c1 (stereo not drawn)	38	7%	?	-3%	?	7
O=C(CCCOc1ccccc1)N1CCN(c2ccccc2)CC1	35	-17%	?	16%	/	22
COc1ccc(S(=O)(=O)N(CC(=O)O)c2ccccn2)cc1	-6	-14%	-19%	7%	/	9

Compound activity (PubChem)
